Screening results as filed in PubChem.
Shown are actives, neighbours in structure and some others; about 1.3% of the full set was active somewhere.
UbGFP stabilizer: ubiquitin-GFP accumulation via proteasome inhibition. Ubiquitin-GFP reporter cells, proteasome inhibition, GFP fluorescence; response scale: untreated = 0%, 10 µM MG-132 = 100%. Potency, µM (series often up to 45.9 µM), inactives show at the highest dose activation (GFP accumulation), hits mostly activators. 67,000 tested, under 10 active. AID 526; active means well fitted activation curve with a large enough effect, not every such curve was filed as active; inconclusive means small, poorly fitted or top-dose-only effect, or another doubt; inactive means no such curve, though single readings can be large or run the other way; further: potency means the concentration at half of the fitted maximal effect
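GFP accumulation read-out: laser plate cytometry counting ubiquitin(G76V)-GFP-expressing U2OS cells after 4 hr compound exposure at 37 °C. Titrations spanned 46 uM to 2.9 nM; 0% = basal, 100% = 10 uM MG-132; concentration-response curves fitted.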
GFP derepression: epigenetic modulators derepressing GFP locus in mouse cells; mouse C127i GFP locus derepression, cytometry, 30 h; Potency, µM (highest dose often 46.1 µM), inactives show at the top dose GFP derepression (activation); 68,000 tested, 0.09% active; AID 597; further: % of control where 0% means no effect
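Locus derepression in mouse mammary C127i cells whose integrated CMV-GFP reporter is normally silent; GFP expression after 30 h compound treatment was quantified by counting fluorescent cells.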
USP2a inh: USP2a (human) protease inhibition; AID 927; O75604; 60,000 tested, 0.1% active; USP2a enzymatic assay, qHTS inhibition; Potency, µM (doses to about 38.3 µM), inactives show top-dose activity change, negative = inhibition, hits mostly inhibitors; further: potency means the concentration at half of the fitted maximal effect; nearly all actives have a fitted effect of over 60% in size
Target sequence (O75604 whole entry, looked up): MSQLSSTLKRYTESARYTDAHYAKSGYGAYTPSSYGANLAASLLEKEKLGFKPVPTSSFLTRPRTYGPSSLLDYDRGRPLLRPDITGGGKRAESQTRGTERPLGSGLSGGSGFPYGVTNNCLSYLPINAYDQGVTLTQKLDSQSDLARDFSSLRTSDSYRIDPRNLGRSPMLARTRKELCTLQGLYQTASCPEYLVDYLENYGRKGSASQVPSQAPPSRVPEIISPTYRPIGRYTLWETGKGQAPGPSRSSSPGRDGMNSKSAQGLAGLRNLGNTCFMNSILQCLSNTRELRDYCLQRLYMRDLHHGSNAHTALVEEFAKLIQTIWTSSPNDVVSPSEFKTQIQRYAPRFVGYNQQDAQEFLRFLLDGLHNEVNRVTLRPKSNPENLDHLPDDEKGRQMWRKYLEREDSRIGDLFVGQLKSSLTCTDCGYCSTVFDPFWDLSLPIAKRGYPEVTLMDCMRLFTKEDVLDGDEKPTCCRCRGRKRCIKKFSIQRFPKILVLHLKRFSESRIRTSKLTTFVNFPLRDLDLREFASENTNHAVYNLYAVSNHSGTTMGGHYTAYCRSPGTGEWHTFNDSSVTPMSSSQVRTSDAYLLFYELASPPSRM
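USP2 core (20nM final) preincubated 30 min RT with compound, then Ub-PLA2 20nM and NBD C6-HPC 20uM final added; buffer 20mM Tris-HCl pH 8.0, 2mM CaCl2. Fluorescence Ex 460/Em 535 read at 0 and 2.5 h; normalized to NEM.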
HBB splicing: alters splicing of the hemoglobin beta chain; HBB splicing reporter cell assay, activation; EGFP reporter with mutant IVS2-654 intron; response scale: normalised to 500 nM splice-correcting PNA; AID 925; Potency, µM (top dose mostly 46.1 µM), without a hit: at the top dose activation, usual class: activators; 65,000 tested, 0.06% active; further: potency means the concentration at half of the fitted maximal effect; 0% is about no effect
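Compounds were applied for 2 days to HeLa EGFP-654 cells, 500/well in Optimem with 2% FCS. The reporter's EGFP is disrupted by mis-splicing of beta-globin intron IVS2-654. Readout: summed well GFP fluorescence from 488 nm laser scanning; reference was 500 nM antisense […] 654 PNA.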
PK Bst: alters activity of Bacillus stearothermophilus pyruvate kinase. purified pyruvate kinase, luminescence ATP production; ribose 5-phosphate activator present at AC10. Potency, µM. 51,000 tested, 1.2% active. AID 361; in the data active means potency below about 11 µM; inconclusive means mostly about 12 µM to 25 µM;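 the screen sought inhibitors and activators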;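 further: potency means the concentration at half of the fitted maximal effect; scaled between full activation by ribose 5 phosphate and full inhibition by luteolin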
Hsp90 Hop PPI: changes Hsp90-Hop TPR2A binding signal, up or down. AlphaScreen TPR2A-His6 binding biotin-Hsp90 C-terminal peptide. Potency, µM (titrated, usually from 57 µM), inactives show at the top dose activity change, negative = inhibition. 71,000 tested, 0.44% active. AID 595; active means well fitted curve in either direction with a large enough effect; inconclusive means small, poorly fitted or top-dose-only effect, or another doubt; further: potency means the concentration at half of the fitted maximal effect; on the % scale 0 is the no-effect control and ±100 the full control effect
* = called active by the depositor; i = inactive; ? = inconclusive; · = not tested or not shown; [ ] = remark or other dose. Unless noted, the call rests on the fitted dose curve; in most records, active means well fitted curve in the direction sought with a large enough effect; inconclusive means small, poorly fitted or top-dose-only effect, or another doubt; inactive means no such curve, though single readings can be large; an effect the other way counts as inactive or inconclusive.

SMILES	UbGFP stabilizer	GFP derepression	USP2a inh	HBB splicing	PK Bst	Hsp90 Hop PPI
Cc1cc(C)nc(N2CCCC(C(=O)NCCc3ccccc3F)C2)n1 (stereo not given)	1%	-2%	6%	0%	3.2*	-6%
COc1ccc2sc(NC(=O)c3ccco3)nc2c1	4%	0%	7%	0%	5.4*	-2%
COC(=O)C1=C(C)NC(C)=C(C(=O)OCCSc2ccccc2)[C@@H]1C	2%	-1%	·	·	·	40µM*
N#Cc1c(/N=C/c2cccs2)sc2c1CCCCC2	1%	4%	-6%	2%[57.5 µM]	1.1*	?
O=C(NCc1cccc2ccccc12)[C@H]1C[C@@H]1[C@H](NP(=O)(c1ccccc1)c1ccccc1)c1ccccc1	·	·	·	2%	·	-11%
Cc1ccc2c(c1)cc(C)c1nnc(SCC(=O)NCc3ccco3)n12	1%	-2%	·	0%[57.5 µM]	4.2*	-4%
O=C(c1[nH]o[n+](=O)c1C(=O)c1csc2ccccc12)c1csc2ccccc12	-3%[9.17 µM]	0%[9.22 µM]	·	1%[9.22 µM]	·	-4%[11 µM]
O=C(Nc1ccc2nc(-c3cccs3)[nH]c2c1)c1ccco1	0%	3%	9%	0%	9.5*	-7%
O=c1cc(-c2ccccc2)nc2n1Cc1ccccc1-2	-5%	-4%	16%	-2%[57.5 µM]	0.88*	0%
O=C(NC1CCS(=O)(=O)C1)c1ccc(-c2ccc(Br)cc2)o1 (stereo not given)	-2%	2%	11%	0%[57.5 µM]	7.8*	-4%
COc1ccc(-c2nc(N)nc(C)c2Oc2ccccc2Br)c(O)c1	4%	3%	47%	-2%	1.9*	-16%
CCCc1nc2ccccc2c(=O)n1/N=C/c1ccc(O)cc1	3%	6%	24%	-1%	>57	-5%
COc1ccccc1N1CCN(c2ccc(-c3ccccc3)nn2)CC1	-3%	0%	18%	·	1.6*	-13%
O=C(Nc1ccc2nc(-c3cccs3)[nH]c2c1)c1cccs1	-1%	0%	24%	3%	10*	-6%
COc1cccc(NC(=O)COC(=O)c2ccco2)c1	3%	-3%	1%	1%	>57	-3%
CCOc1ccc2nc(-c3ccccc3)[nH]c2c1	-1%	-2%	36%	·	2*	-1%
CCCS(=O)(=O)NCCc1cc2c(OC)ccc(OC)c2[nH]c1=O	4%	4%	-8%	0%	6.4*	?
COc1ccc(-c2cc3nc4c(c(N5CCC6(CC5)OCCO6)n3n2)CCCC4)cc1	0%	2%	8%	0%[57.5 µM]	i	10%
c1ccc2c(c1)CCN(c1nc3cc4c(cc3s1)OCCO4)C2	-3%	3%	?	-3%	0.44*	-10%
COc1cccc(C(=O)Cn2c(=N)n(C)c3ccccc32)c1	·	-5%	5%	-2%[0.369 µM]	2.5*	-5%
C[C@@]12CC[C@H]3[C@H](CC=C4C[C@@H](O)CC[C@@]43C)[C@@H]1CC[C@@H]2N(CCO)CCO	-8%[9.17 µM]	2%[9.22 µM]	·	0%[9.22 µM]	·	-1%[11 µM]
Cc1ccc(-c2nc(-c3ccccn3)no2)cc1Cl	8%	0%	13%	-1%	0.54*	2%
O=C(CN(c1ccc(F)cc1)S(=O)(=O)c1ccccc1)NCc1ccco1	2%	-2%	11%	·	>57	-6%
Cc1ccc(NC(=O)c2cccc(Cl)c2)nc1	-2%	-3%	-6%	-2%	>57	0%
CN1CCN(c2ncc3nc(-c4ccc(Cl)cc4)c(=O)n(Cc4ccc(F)cc4)c3n2)CC1	6%	5%[9.22 µM]	158%	3%	·	1%
SMILES	UbGFP stabilizer	GFP derepression	USP2a inh	HBB splicing	PK Bst	Hsp90 Hop PPI
COc1ccc(-c2cc3nc4n(c(=O)c3s2)CCOC4)cc1	·	0%[20.6 µM]	·	·	6.7*	·
Cc1cc2ccccc2c(=O)n1CC(=O)Nc1ccc2c(c1)OCO2	3%	6%	7%	-1%	>57	-3%
CC(C)(C)n1ncc2c(=O)n(Cc3c(F)cccc3Cl)cnc21	15%	2%	1%	2%	9.9*	7%
C[C@H]1C[C@@H]2[C@H]3CCC4=CC(=O)C=C[C@@]4(C)[C@]3(Cl)[C@@H](Cl)C[C@]2(C)[C@]1(O)C(=O)COP(=O)(O)O	-1%[9.17 µM]	0%[9.22 µM]	·	-2%[9.22 µM]	·	1%[11 µM]
CCOc1ccc(-c2cc(C(=O)NCCCN3CCN(CC)CC3)c3ccccc3n2)cc1	-3%	0%	24%	-1%[57.5 µM]	10*	-3%
CC(NC(=O)c1cc(-c2ccc(O)cc2)on1)c1ccccc1 (stereo not given)	9%	7%	·	-1%	·	-2%
CC(C)(C)OC(=O)[C@H]([C@@H]1N[C@@H](C(=O)O)C(C)(C)S1)N1C(=O)c2ccccc2C1=O	-2%[9.17 µM]	-9%[9.22 µM]	·	-1%[9.22 µM]	·	-3%[11 µM]
OC[C@@H]1O[C@@H](n2cnc3c(N[C@@H]4C[C@@H]5CC[C@H]4C5)ncnc32)[C@@H](O)[C@H]1O	-3%	2%	-3%	-1%	·	-1%
O=c1c(-c2ccc(Cl)cc2)nc2cnc(N3CCOCC3)nc2n1CCc1ccccc1	-1%	-3%[9.22 µM]	109%	1%	·	-3%
C[C@H](C(=O)c1ccccc1)[C@@H](c1ccccc1)N1CCOCC1	-1%[9.17 µM]	3%[9.22 µM]	·	1%[9.22 µM]	·	-3%[11 µM]
COc1c2c(nc3ccccc13)O[C@@H]([C@@](C)(O)CO)C2	13%	-1%	3%	-1%	·	2%
COc1ccc(-c2nc(N)ncc2-c2csc(C)n2)c(O)c1	2%	-1%	-2%	0%[57.5 µM]	>57	-3%
COc1ccc(C(=O)COC(=O)c2ccco2)cc1	-5%	-2%	8%	0%[57.5 µM]	3.1*	0%
C=C1CC[C@@H](O)C/C1=C/C=C1\CCC[C@]2(C)[C@@H]1CC[C@H]2[C@@H](C)CCCC(C)C	0%	2%[9.22 µM]	·	·	·	-1%
S=c1[nH]nc(COc2ccc(Cl)cc2)o1	3%	0%	-3%	·	3.9*	-1%
NCCC[C@@H](CC(=O)N[C@@H]1CCNC[C@H]1C(=O)N[C@H](CC(=O)N[C@@H](CCC(=O)O)CC(=O)O)Cc1ccccc1)NC(=O)C[C@H](CO)NC(=O)[C@@H]1CNCC[C@H]1N	·	·	·	3%	·	32µM*
CN[C@@H]1[C@H](O)[C@H](NC)[C@@H]2O[C@]3(O)C(=O)C[C@@H](C)O[C@H]3O[C@@H]2[C@H]1O	8%	-5%[9.22 µM]	·	·	·	?
c1cnc2c(SCc3ccc(-c4nnco4)cc3)cccc2c1	4%	-1%	-5%	3%	2.4*	-7%
COc1ccccc1C(=O)Nc1ccc2c(c1)nc1n2CCSC1	·	0%	46%	2%[0.369 µM]	5.6*	-3%
CSc1nc(N)c2ncn([C@@H]3O[C@@H](COP(=O)(O)OP(=O)(O)O)[C@@H](O)[C@H]3O)c2n1	1%	-1%	-2%	1%	·	-7%
Cc1ccc(C)n1-c1ccc(-c2nnco2)cc1	-4%	0%	10%	-1%	>57	-3%
